Laboratory results: PubChem BioAssay AID1159580 (chemical genetic matrix, 2015)
The campaign covered roughly 5,500 compounds. About 2,000 (36%) were called active. Inconclusive results (about 18%) are left out. No stated cut-off is given here; in the data, active means normalized growth mostly below about 0.91 (no sharp cut-off); inconclusive means no clear call, values can overlap the other calls; inactive means mostly above about 0.92. The list shows a part of the results.

Assay: chemical genetic growth profiling, strain panel (AID 1159580);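 further: tested at 20 µM; growth read once vehicle control cultures reached saturation at 30 °C; 1 = growth at the plate median or of vehicle wells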
Conditions: S. cerevisiae deletion strains, growth OD
[1] = locus YAL040C, strain CLN3, stronger effect = lower value
[2] = locus YCL061C, strain MRC1 (second series), stronger effect = lower value
[3] = locus YDR363W, strain ESC2, stronger effect = lower value
[4] = locus YER002W, strain NOP16, stronger effect = lower value
[5] = locus YGR078C, strain PAC10, stronger effect = lower value
[6] = locus YGR229C, strain SMI1, stronger effect = lower value
[7] = locus YNL175C, strain NOP13, stronger effect = lower value
[8] = locus YNL197C, strain WHI3, stronger effect = lower value
[9] = locus YNL224C, strain SQS1, stronger effect = lower value
[10] = locus YNL322C, strain KRE1, stronger effect = lower value
[11] = locus YOR083W, strain WHI5 (second series), stronger effect = lower value
[12] = locus YDR150W, strain NUM1, stronger effect = lower value
[13] = locus YHR030C, strain SLT2, stronger effect = lower value
[14] = locus YJR075W, strain HOC1, stronger effect = lower value
[15] = locus YMR263W, strain SAP30, stronger effect = lower value
[16] = locus YMR307W, strain GAS1, stronger effect = lower value
[17] = locus YPL241C, strain CIN2, stronger effect = lower value

Measured: normalized growth

CC(/C=C/c1cccc(Oc2ccc(F)cc2)c1)N(O)C(N)=O (stereo unspecified)
inactive: [1] 0.991 | [2] 0.994 | [3] 0.987 | [4] 1.01 | [5] 1.01 | [6] 1 | [7] 1 | [8] 0.971 | [9] 0.984 | [10] 1.01 | [11] 0.966

Clc1ccc(C2=CSC3=NCCCN23)cc1
inactive: locus YAL013W, strain DEP1, stronger effect = lower value 0.997 | locus YBR229C, strain ROT2, stronger effect = lower value 1.02 | locus YDL101C, strain DUN1, stronger effect = lower value 0.993 | [12] 0.959 | locus YEL061C, strain CIN8, stronger effect = lower value 1 | [5] 0.992 | [6] 1.01 | [13] 0.986 | locus YHR087W, strain rtc3, stronger effect = lower value 0.994 | locus YJR043C, strain POL32, stronger effect = lower value 0.999 | [14] 0.989 | locus YLR039C, strain RIC1, stronger effect = lower value 0.989 | locus YLR058C, strain SHM2 (second series), stronger effect = lower value 1.01 | locus YLR085C, strain ARP6, stronger effect = lower value 1.03 | locus YLR262C, strain YPT6, stronger effect = lower value 0.998 | locus YML094W, strain GIM5, stronger effect = lower value 0.993 | locus YMR219W, strain ESC1, stronger effect = lower value 1.01 | [15] 0.986 | [16] 0.982 | locus YNL153C, strain GIM3, stronger effect = lower value 0.995 | locus YNL298W, strain CLA4 (second series), stronger effect = lower value 1.04 | [10] 0.999 | locus YNR030W, strain Alg12, stronger effect = lower value 1.01 | locus YPL055C, strain LGE1, stronger effect = lower value 1.03 | [17] 1 | locus YPR135W, strain CTF4, stronger effect = lower value 1.02

OCCOCCN1CCN(C2=Nc3ccccc3Sc3ccccc32)CC1
inactive: locus YAL021C, strain ccr4, stronger effect = lower value 1.01 | locus YAL026C, strain drs2, stronger effect = lower value 1 | locus YAL030W, strain snc1, stronger effect = lower value 0.992 | locus YBL061C, strain skt5, stronger effect = lower value 1.02 | locus YBR009C, strain hhf1, stronger effect = lower value 1.02 | locus YBR023C, strain chs3, stronger effect = lower value 1.01 | locus YBR171W, strain sec66, stronger effect = lower value 1 | locus YBR231C, strain swc5, stronger effect = lower value 1.01 | locus YBR279W, strain paf1, stronger effect = lower value 1.01 | locus YCL011C, strain gbp2, stronger effect = lower value 0.993 | locus YCL016C, strain dcc1, stronger effect = lower value 0.997 | locus YCL069W, strain vba3, stronger effect = lower value 1.01 | locus YCR088W, strain abp1, stronger effect = lower value 1 | locus YDL005C, strain med2, stronger effect = lower value 1 | locus YDL040C, strain nat1, stronger effect = lower value 1 | locus YDR001C, strain nth1, stronger effect = lower value 1.01 | locus YDR069C, strain doa4, stronger effect = lower value 0.998 | locus YDR137W, strain rgp1, stronger effect = lower value 1 | locus YDR159W, strain sac3, stronger effect = lower value 1 | locus YDR195W, strain ref2 0.977 | locus YDR297W, strain sur2, stronger effect = lower value 0.993 | locus YDR334W, strain swr1, stronger effect = lower value 1.01 | locus YDR335W, strain msn5, stronger effect = lower value 1.01 | locus YDR392W, strain spt3, stronger effect = lower value 1.02 | locus YEL003W, strain gim4, stronger effect = lower value 1 | locus YEL037C, strain rad23, stronger effect = lower value 1.01 | locus YEL061C, strain CIN8 (second series), stronger effect = lower value 1 | locus YER015W, strain faa2, stronger effect = lower value 1.01 | locus YER016W, strain bim1, stronger effect = lower value 1.01 | locus YER111C, strain swi4, stronger effect = lower value 1.01 | locus YER155C, strain BEM2 (second series), stronger effect = lower value 0.993 | locus YFR010W, strain ubp6, stronger effect = lower value 1.01 | locus YGL167C, strain pmr1, stronger effect = lower value 1 | locus YGL173C, strain kem1, stronger effect = lower value 1 | locus YGL227W, strain vid30, stronger effect = lower value 0.989 | locus YGL240W, strain doc1, stronger effect = lower value 0.992 | locus YGL253W, strain hxk2, stronger effect = lower value 1.02 | locus YHR013C, strain ard1, stronger effect = lower value 0.982 | locus YHR027C, strain rpn1, stronger effect = lower value 1 | [13] 0.991 | locus YHR079C, strain IRE1, stronger effect = lower value 0.994 | locus YHR142W, strain chs7, stronger effect = lower value 1.02 | locus YJL092W, strain hpr5, stronger effect = lower value 1.02 | locus YJL095W, strain BCK1 (second series), stronger effect = lower value 1 | locus YJL095W, strain BCK1, stronger effect = lower value 0.999 | locus YJL115W, strain asf1, stronger effect = lower value 1 | locus YJL129C, strain trk1, stronger effect = lower value 1.02 | locus YJL154C, strain vps35, stronger effect = lower value 1.03 | locus YJL164C, strain tpk1, stronger effect = lower value 1.01 | locus YJL166W, strain qcr8, stronger effect = lower value 1.01 | locus YJL187C, strain SWE1, stronger effect = lower value 1.01 | locus YJR066W, strain TOR1, stronger effect = lower value 0.978 | locus YKL160W, strain elf1, stronger effect = lower value 1 | locus YKR026C, strain gcn3, stronger effect = lower value 1.02 | locus YKR091W, strain srl3, stronger effect = lower value 1.01 | locus YLL001W, strain dnm1, stronger effect = lower value 0.996 | locus YLL026W, stronger effect = lower value 1 | locus YLL041C, strain sdh2, stronger effect = lower value 1.02 | locus YLR027C, strain aat2, stronger effect = lower value 1.01 | locus YLR113W, strain HOG1, stronger effect = lower value 1 | locus YLR221C, strain rsa3, stronger effect = lower value 1 | locus YLR258W, strain gsy2, stronger effect = lower value 1.01 | locus YLR262C, strain YPT6 (second series), stronger effect = lower value 1.03 | locus YLR320W, strain mms22, stronger effect = lower value 0.981 | locus YLR342W, strain FKS1, stronger effect = lower value 1 | locus YLR357W, strain rsc2, stronger effect = lower value 1.01 | locus YLR370C, strain arc18, stronger effect = lower value 1.01 | locus YLR384C, strain iki3, stronger effect = lower value 1.01 | locus YML120C, strain ndi1, stronger effect = lower value 1.01 | locus YMR058W, strain fet3, stronger effect = lower value 1.01 | locus YMR125W, strain sto1, stronger effect = lower value 1.01 | locus YMR129W, stronger effect = lower value 1.01 | locus YMR205C, strain PFK2, stronger effect = lower value 0.994 | locus YMR231W, strain pep5, stronger effect = lower value 1 | locus YNL071W, strain lat1, stronger effect = lower value 1 | locus YNL183C, strain NPR1, stronger effect = lower value 0.975 | locus YNL209W, strain ssb2, stronger effect = lower value 1.01 | locus YNL248C, strain rpa49, stronger effect = lower value 0.977 | locus YNL322C, strain KRE1 (second series), stronger effect = lower value 1 | locus YNR049C, strain mso1, stronger effect = lower value 1.01 | locus YOR001W, strain rrp6, stronger effect = lower value 0.995 | locus YOR070C, strain gyp1, stronger effect = lower value 0.995 | locus YOR080W, strain dia2, stronger effect = lower value 1 | locus YOR083W, strain WHI5, stronger effect = lower value 0.991 | locus YOR106W, strain vam3, stronger effect = lower value 0.997 | locus YOR231W, strain MKK1, stronger effect = lower value 0.981 | locus YOR265W, strain rbl2, stronger effect = lower value 1 | locus YOR270C, strain vph1, stronger effect = lower value 1 | locus YOR290C, strain snf2, stronger effect = lower value 1 | locus YPL051W, strain arl3, stronger effect = lower value 1.02 | locus YPL078C, strain atp4, stronger effect = lower value 1.01 | locus YPL106C, strain sse1, stronger effect = lower value 1.03 | locus YPL240C, strain hsp82, stronger effect = lower value 1 | locus YPL256C, strain CLN2, stronger effect = lower value 0.989

N=C1Sc2ccccc2C2=NCCCN12
active: [16] 0.872
inactive: [1] 1.02 | [2] 1.01 | [12] 1.04 | [3] 1.01 | [4] 1.04 | [5] 1.02 | [14] 0.945 | [15] 1.01 | [7] 1.04 | [8] 1.02 | [9] 1.02 | [10] 1.01 | [11] 0.988 | [17] 1.02
